The values that follow come from PubChem BioAssay (Tox21).

The nature of assay [1]: qHTS RealTime-Glo MT Cell Viability Assay in HepG2 cells - 40 hour (AID 1224870). Also: nearly all actives have a fitted effect of over 50% in size. An outline of the steps:
(§1)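 HepG2 cells mixed with RealTime-Glo MT reagents (NanoLuc plus cell-permeant prosubstrate) were seeded at 600 cells/well, incubated 5 h at 37 C/5% CO2, then pinned with compounds in DMSO; nonlytic luminescence tracked viability during 40 h treatment.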

The nature of assay [2]: A CellTox Green Cytotoxicity Assay to monitor cytotoxicity in HEK293 cells - 40 hour (AID 1224871). Also: nearly all actives have a fitted effect of over 45% in size. Also: potency is read from the fitted curve at half-maximal effect. An outline of the steps: (§2)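 Homogeneous no-lysis format: HEK293 cell suspension mixed with CellTox Green reagent, seeded, incubated 5 h at 37 C/5% CO2, then dosed by pintool with compound in DMSO.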
The nature of assay [3]: qHTS RealTime-Glo MT Cell Viability Assay in HEK293 cells - 16 hour (AID 1224872). Also: nearly all actives have a fitted effect of over 50% in size. Also: potency is read from the fitted curve at half-maximal effect. An outline of the steps:
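Nonlytic real-time viability readout: viable cells convert prosubstrate to NanoLuc substrate, giving luminescence proportional to live cell number. HEK293, 600 cells/well, compound added after 5 h, continuous culture at 37 C.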
In general terms: Quantitative high-throughput screening tests each substance at several concentrations.

A short description of assay [4]: qHTS RealTime-Glo MT Cell Viability Assay in HEK293 cells - 40 hour (AID 1224874). Also: nearly all actives have a fitted effect of over 50% in size. Also: potency is read from the fitted curve at half-maximal effect. The settings on record: RealTime-Glo luminescence; max response: stronger effect = lower value. The method, boiled down:
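Measured as luminescence from the same continuously cultured HEK293 wells at successive time points (0, 8, 16, 24, 32, 40 h) after compound addition. Reagent present from seeding; dosing at 5 h; incubation 37 C.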

Assay [5] can be described thus: A CellTox Green Cytotoxicity Assay to monitor cytotoxicity in HEK293 cells - 24 hour (AID 1224875). Also: series mostly up to about 77 µM; nearly all actives have a fitted effect of over 45% in size. The method, boiled down: as §2
Assay [6] can be described thus: A CellTox Green Cytotoxicity Assay to monitor cytotoxicity in HepG2 cells - 16 hour (AID 1224876). Also: nearly all actives have a fitted effect of over 45% in size. Also: potency is read from the fitted curve at half-maximal effect. An outline of the steps: (§3)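 Fluorescent DNA-binding dye, 600 HepG2 cells/well, 5 h preincubation then compound in DMSO; same plates read at 0–40 h, 37 C.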
Assay [7] in a line: qHTS RealTime-Glo MT Cell Viability Assay in HepG2 cells - 32 hour (AID 1224877). Also: nearly all actives have a fitted effect of over 55% in size. The method, boiled down:
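Luminescence read-out: viable HepG2 cells reduce a prosubstrate to a NanoLuc substrate, giving a signal proportional to live cell number. Reads taken at 0, 8, 16, 24, 32 and 40 h of compound exposure at 37 C.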

Assay [8] is described as follows: A CellTox Green Cytotoxicity Assay to monitor cytotoxicity in HepG2 cells - 24 hour (AID 1224878). Also: nearly all actives have a fitted effect of over 45% in size. Also: potency is read from the fitted curve at half-maximal effect. The method, boiled down: as §3
Assay [9] in a line: A CellTox Green Cytotoxicity Assay to monitor cytotoxicity in HepG2 cells - 40 hour (AID 1224879). Also: nearly all actives have a fitted effect of over 40% in size. Also: potency is read from the fitted curve at half-maximal effect. The method, boiled down:
as §3

Assay [10] in a line: qHTS RealTime-Glo MT Cell Viability Assay in HepG2 cells - 8 hour (AID 1224873). Also: nearly all actives have a fitted effect of over 55% in size. An outline of the steps: as §1

Where “and” joins values, the source holds several entries; their conditions need not be identical. Identical values can stand only once. Results filed as inconclusive are left out. The source holds several records for some structures; these can differ, active in one and inactive in another. Calls of active or inactive are those of the source. Calls follow the shape of the dose curve; as a rule, active = well fitted curve in the direction sought with a large enough effect in the repeat runs; inconclusive = weak or mixed curves; inactive = no such curve, though single readings can be large; an effect the other way counts as inactive or inconclusive.
% is scaled to controls: 0 for no effect and ±100 for the full control effect.

With `C=C(C#N)C(=O)OCC`, the Potency result in [1], in [2], in [3], in assay [5], in [6] and in [7] was “inactive” throughout. For the same compound, the Potency result in assay [8] and in [9] was “inactive” each time. Further, the max response in assay [4] is -3.09% (inactive) and 0.0188% (inactive).

On to `CC(=O)[C@@]1(O)CC[C@H]2[C@@H]3CCC4=CC(=O)CC[C@]4(C)[C@H]3CC[C@@]21C`, for which the Potency entry in [1], in assay [2], in assay [3], in [10], in assay [5] and in assay [6] was “inactive” throughout. For the same compound, the Potency entry in assay [7], in [8] and in assay [9] was “inactive” throughout.

`Oc1ccc2ccccc2c1`: the Potency entry in assay [1], in assay [2], in assay [3], in assay [5], in [6] and in assay [7] was “inactive” throughout. In addition, the Potency entry in assay [8] and in assay [9] was “inactive” each time. Also, the max response in assay [4] is 17.4% (inactive) and 0.276% (inactive).

For the compound `CC#C[C@]1(O)CC[C@H]2[C@@H]3CCC4=CC(=O)CCC4=C3[C@@H](c3ccc(N(C)C)cc3)C[C@@]21C`, the Potency entry in [1], in assay [2], in assay [5], in [6], in assay [8] and in [9] was “inactive” throughout. Also, the Potency in assay [3] and in [4] was 49 µM (active) in each case.

Take `O=C1O[C@H](CO)[C@@H](O)[C@H](O)[C@H]1O`: the Potency entry in assay [1], in assay [2], in [3], in [5], in [6] and in assay [7] was “inactive” in each case. Besides, the Potency entry in [8] and in assay [9] was “inactive” each time. Further, the max response in [4] is 1.84% (inactive) and 0.71% (inactive).

Take `CCCCOCCO`: the Potency entry in [1], in assay [2], in assay [3], in assay [5], in assay [6] and in [7] was “inactive” throughout. In assay [8], the Potency entry is “inactive”. The max response in assay [4] was 3.58% (inactive) and 5.47% (inactive).

Take `C=C(C)C(=O)OCC(CC)(COC(=O)C(=C)C)COC(=O)C(=C)C`: the Potency result in assay [1], in assay [3], in [10] and in assay [7] was “inactive” in each case. For the same compound, the Potency entry was “inactive and 42.9 µM (active)” in assay [2]; “inactive and 42.9 µM (active)” in assay [6]; “inactive and 38.2 µM (active)” in assay [8]; “inactive and 42.9 µM (active)” in [9]. For the same compound, the max response in [4] was 2.46% (inactive) and 6.81% (inactive).

For the compound `COC(=O)Nc1nc2ccc(Sc3ccccc3)cc2[nH]1`, the Potency entry in [1], in assay [10], in [5], in [6] and in assay [7] was “inactive” in each case. Besides, the Potency in assay [2] was 21.3 µM (active); in [3] it was 1.38 µM (active) and 1.9 µM (active); in assay [4], 616 nM (active) and 848 nM (active); in assay [8], “inactive and 10.7 µM (active)”; in [9], 1.55 µM (active) and 848 nM (active).

Regarding `CCCCC(CC)COC(=O)CCCCCCCC(=O)OCC(CC)CCCC` (configuration not stated), the Potency result in assay [1] and in [7] was “inactive” in each case. For the same compound, the Potency is 49 µM (active) and inactive in assay [2]; 24.5 µM (active) and inactive in assay [3]; 4.9 µM (active) in assay [4]; 49 µM (active) in [6]; 49 µM (active) in assay [8]; 43.6 µM (active) in assay [9]. The max response in [4] was 4.32% (inactive).

On to `COC(=O)c1ccccc1O`, for which the Potency result in [1], in assay [2], in assay [3], in assay [5], in assay [6] and in assay [7] was “inactive” throughout. In addition, the Potency result in assay [8] and in assay [9] was “inactive” each time. Further, the max response in assay [4] is -1.26% (inactive) and 16.9% (inactive).

As for `CCCCCCOC(C)=O`, the Potency result in assay [1], in assay [2], in [3], in [5], in assay [6] and in assay [7] was “inactive” throughout. Besides, the Potency result in assay [8] and in assay [9] was “inactive” each time. The max response in assay [4] is 0.539% (inactive) and -29.1% (inactive).

Take `O=[N+]([O-])c1cc(N(CCO)CCO)ccc1NCCO`: the Potency entry in assay [1], in assay [3], in assay [10], in assay [5], in assay [6] and in assay [7] was “inactive” throughout. The Potency result in [8] was “inactive”. For the same compound, the max response in assay [4] was 0.623% (inactive) and 8.81% (inactive).

Consider `CC(C)NCC(O)COc1cccc2ccccc12` (configuration not stated), for which the Potency entry in assay [1], in assay [2], in assay [3], in assay [10], in assay [5] and in assay [6] was “inactive” each time. Besides, the Potency entry in assay [7] and in assay [8] was “inactive” each time.

As for `CC(C)(C)C1CCC(O)CC1` (configuration not stated), the Potency result in [1], in assay [2], in assay [3], in assay [10], in [5] and in [6] was “inactive” in each case. Also, the Potency entry in assay [7], in assay [8] and in assay [9] was “inactive” throughout. In addition, the max response in assay [4] was -21.7% (inactive) and -6.15% (inactive).

Turning to `CC(C)(N=C=O)c1cccc(C(C)(C)N=C=O)c1`, the Potency result in [1], in [2], in [3], in [5], in assay [6] and in assay [7] was “inactive” throughout. Besides, the Potency entry in assay [8] was “inactive”. In addition, the max response in assay [4] is 0.966% (inactive).

In the case of `Cc1cc(O)c2c(c1)C(=O)c1cc(O)cc(O)c1C2=O`, the Potency result in [1], in assay [2], in assay [3], in [5], in [6] and in assay [7] was “inactive” in each case. For the same compound, the Potency result in assay [8] and in assay [9] was “inactive” throughout.

`O=C(Cl)c1c(Cl)c(Cl)c(C(=O)Cl)c(Cl)c1Cl`: the Potency result in assay [1], in [2], in assay [3], in assay [5], in assay [6] and in assay [7] was “inactive” each time. The Potency entry in assay [8] and in assay [9] was “inactive” throughout. Besides, the max response in assay [4] is 8.71% (inactive) and 13.6% (inactive).

As to `CCCCC/C=C\C/C=C\CCCCCCCC(=O)OC`, the Potency result in assay [1], in assay [3], in [5], in assay [6], in assay [7] and in assay [8] was “inactive” throughout. In assay [9], the Potency entry is “inactive”. The Potency entry in [2] is “inactive and 54.9 µM (active)”. Also, the max response in assay [4] is 3.92% (inactive) and -0.83% (inactive).

For the compound `C=CC(=O)OCCCCCCCC(C)C`, the Potency entry in [1], in assay [2], in assay [3], in assay [10], in assay [5] and in [6] was “inactive” throughout. The Potency entry in assay [7], in [8] and in assay [9] was “inactive” throughout. The max response in [4] was 4.58% (inactive) and 25.2% (inactive).

`Cc1cc(NS(=O)(=O)c2ccc(N)cc2)no1`: the Potency result in [1], in [3], in [10], in assay [5], in assay [6] and in assay [7] was “inactive” each time. Moreover, the Potency result in [8] and in [9] was “inactive” each time. Also, in assay [4], the max response was 3.11% (inactive) and 0.646% (inactive).
